# Active and inactive are the calls of the source. Unless noted, the rule behind the calls is not given here.
# Legend:
# [1] = A549 cell viability effects, profiling panel, calcein-AM fluorescence, 48 h, basal (AID 1162); settings: higher = more signal; note: test concentration not given here
# [2] = adipocyte viability effects, profiling panel, cell-based, 3T3-L1 adipocytes, calcein-AM fluorescence, 48 h, basal (AID 1163); settings: 3T3-L1 adipocytes viability, higher = more signal; note: test concentration not given here
# [3] = HepG2 cell viability effects, profiling panel, calcein-AM fluorescence, 48 h, basal (AID 1164); settings: higher = more signal; note: test concentration not given here
# [4] = MM1S cell viability effects, profiling panel, calcein-AM fluorescence, 48 h, basal (AID 1165); settings: higher = more signal;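 note: viability of MM1S multiple myeloma cells under basal unstimulated conditions; test concentration not given here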
# [5] = basal RPMI8226 viability, no added stimulus, profiling panel, cell-based, calcein-AM fluorescence, 48 h, PK04 Diversity Set (AID 1166); settings: RPMI8226 myeloma viability, higher = more signal;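 note: cells grown under basal conditions without added stimulus; test concentration not given here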
# [6] = basal HepG2 mitochondrial membrane potential changes, profiling panel, cell-based, JC-1 fluorescence, 24 h, 100 nL compound (AID 1167); settings: higher = more signal; note: test concentration not given here
# [7] = basal 3T3-L1 adipocyte mitochondrial potential changes, profiling panel, cell-based, JC-1 fluorescence, 3T3-L1 adipocytes, 24 h, 100 nL compound (AID 1168); settings: JC-1 mitochondrial fluorescence, higher = more signal, called active from +8 up or from −8 down; note: test concentration not given here
# [8] = basal RPMI8226 mitochondrial membrane potential changes, profiling panel, cell-based, JC-1 fluorescence, 24 h, 100 nL compound (AID 1169); settings: RPMI8226 myeloma, JC-1 mitochondrial potential fluorescence, higher = more signal; note: test concentration not given here
# [9] = basal MM1S mitochondrial membrane potential changes, profiling panel, cell-based, JC-1 fluorescence, 24 h, 100 nL compound (AID 1170); settings: higher = more signal; note: test concentration not given here
# [10] = A549 lung cancer cell viability effects, profiling panel, resazurin fluorescence, 24 h, PK04 Diversity Set (AID 1171); settings: higher = more signal, called active from +8 up or from −8 down; note: test concentration not given here
# [11] = HepG2 liver cancer cell viability effects, profiling panel, resazurin fluorescence, 24 h, PK04 Diversity Set (AID 1172); settings: higher = more signal; note: test concentration not given here
# [12] = basal S. cerevisiae growth modulation, no modifier, primary screen, OD600, strain BY4716, 24 h, basal condition (AID 1173); settings: OD600, 24 h, higher = more signal, called active from +8 up or from −8 down
# [13] = MM1S myeloma cell viability, profiling panel, resazurin fluorescence, basal, 24 h, PK04 Diversity Set (AID 1174); settings: higher = more signal, called active from +8 up or from −8 down;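 note: MM1S multiple myeloma cell line; test concentration not given here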
# [14] = biological target: Dihydroorotate dehydrogenase (quinone), mitochondrial (Plasmodium falciparum (isolate 3D7)) (UniProt Q08210); test: PfDHODH enzyme inhibitors, primary screen, biochemical, C-terminal His tag, absorbance 600 nm (AID 1175); settings: DCIP absorbance 600 nm, higher = more signal, called active from +8 up or from −8 down;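 note: recombinant parasite enzyme with a five histidine tag at its C terminus; test concentration not given here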
# [15] = P. aeruginosa biofilm formation inhibitors, primary screen, strain PAO1, LB-PBS medium, absorbance 600 nm (AID 1176); note: test concentration not given here; settings: P. aeruginosa PAO1 growth/biofilm, A600, 12 h; higher = more signal
# [16] = S. cerevisiae RM11-1a growth modifiers, primary screen, strain RM11-1a, OD600, basal, 24 h (AID 1177); settings: OD600, 24 h, higher = more signal, called active from +8 up or from −8 down;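 note: cultures grown under basal conditions with no added stressor; test concentration not given here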
# [17] = E. coli acrAB mutant growth effects, primary screen, E. coli filamentation inducers, strain DRC39, OD650, 24 h (AID 1178); settings: higher = more signal, called active from +8 up or from −8 down;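 note: growth measured as culture turbidity by optical density at 650 nm; test concentration not given here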
# [18] = E. coli acrAB mutant growth effects, primary screen, E. coli filamentation inducers, strain DRC39, OD650, 48 h (AID 1179);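 note: screen aims at cell division blockers that make cells filament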; settings: E. coli DRC39 delta-acrAB growth, higher = more signal, called active from +8 up or from −8 down
# [19] = RPMI8226 myeloma cell viability, profiling panel, resazurin fluorescence, basal, 24 h, PK04 Diversity Set (AID 1180); settings: higher = more signal;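 note: RPMI8826 multiple myeloma cell line at 5000 cells per well; test concentration not given here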
# [20] = biological target: E3 ubiquitin-protein ligase XIAP (Homo sapiens) (UniProt P98170); test: XIAP binders, primary screen, biophysical, small-molecule microarray, fluorescence 635 nm (AID 1181); settings: small-molecule microarray binding, higher = more signal;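 note: score merges 667 nm emission and signal to noise over triplicate slides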
# Chain of E3 ubiquitin-protein ligase XIAP (Homo sapiens) (P98170 whole entry, looked up): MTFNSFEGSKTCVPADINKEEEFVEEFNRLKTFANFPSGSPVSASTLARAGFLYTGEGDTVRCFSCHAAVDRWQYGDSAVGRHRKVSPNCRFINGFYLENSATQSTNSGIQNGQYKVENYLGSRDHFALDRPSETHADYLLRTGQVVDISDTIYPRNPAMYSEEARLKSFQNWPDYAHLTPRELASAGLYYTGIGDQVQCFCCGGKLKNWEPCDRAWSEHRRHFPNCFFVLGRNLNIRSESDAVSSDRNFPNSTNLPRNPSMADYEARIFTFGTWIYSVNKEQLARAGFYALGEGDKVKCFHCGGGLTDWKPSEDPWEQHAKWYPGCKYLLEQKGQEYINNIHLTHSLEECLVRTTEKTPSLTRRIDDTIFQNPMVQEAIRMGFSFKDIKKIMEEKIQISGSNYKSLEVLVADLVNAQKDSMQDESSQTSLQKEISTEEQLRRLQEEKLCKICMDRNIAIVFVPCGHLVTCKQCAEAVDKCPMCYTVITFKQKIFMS
# Chain of Dihydroorotate dehydrogenase (quinone), mitochondrial (Plasmodium falciparum (isolate 3D7)) (Q08210 whole entry, looked up): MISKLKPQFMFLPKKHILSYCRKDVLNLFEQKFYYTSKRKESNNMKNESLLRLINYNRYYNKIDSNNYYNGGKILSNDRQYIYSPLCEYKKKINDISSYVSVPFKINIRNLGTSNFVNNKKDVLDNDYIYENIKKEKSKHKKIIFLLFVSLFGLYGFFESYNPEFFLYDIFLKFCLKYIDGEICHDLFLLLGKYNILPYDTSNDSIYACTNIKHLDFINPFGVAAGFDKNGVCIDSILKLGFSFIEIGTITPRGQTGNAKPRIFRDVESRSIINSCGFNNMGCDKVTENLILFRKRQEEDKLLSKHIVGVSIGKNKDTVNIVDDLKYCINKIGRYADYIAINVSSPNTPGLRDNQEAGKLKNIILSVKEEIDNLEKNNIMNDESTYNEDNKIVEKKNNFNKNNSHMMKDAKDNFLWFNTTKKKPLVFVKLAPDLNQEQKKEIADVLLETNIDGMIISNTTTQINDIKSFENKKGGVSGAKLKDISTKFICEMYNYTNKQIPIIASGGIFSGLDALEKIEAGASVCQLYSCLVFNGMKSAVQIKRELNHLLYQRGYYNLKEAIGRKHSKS
SMILES,z-score [1],z-score [2],z-score [3],z-score [4],z-score [5],z-score [6],z-score [7],z-score [8],z-score [9],z-score [10],z-score [11],z-score [12],z-score [13],composite z-score [14],z-score [15],z-score [16],z-score [17],z-score [18],z-score [19],composite z-score [20]
CCOC(=O)C[C@H]1[C@H](OC(=O)Cc2ccc3c(c2)OCO3)[C@@H](NC(=O)c2ccc(-c3ccccc3)cc2)c2cc(OCCCO)ccc2N1C(=O)Cc1ccc(OC)cc1,2.24,0.53,1.09,0.704,1.1,2.33,0.242 (inactive),0.679,-1.03,-0.0841 (inactive),0.366,-1.02 (inactive),0.322 (inactive),-1.32 (inactive),-0.0178 (inactive),-1.82 (inactive),0.261 (inactive),0.877 (inactive),0.489,0.179
CC(CO)N1C(=O)[C@@H]2C3C(=O)OCCC/C=C\[C@H]3OC23C=CCN(c2ccc4ccccc4c2)C(=O)[C@@H]13 (stereo not given in full),0.149,-0.0935,1.14,1.74,0.931,0.811,-0.373 (inactive),-0.713,-0.832,0.315 (inactive),-0.757,-0.55 (inactive),-0.208 (inactive),0.575 (inactive),-0.456 (inactive),0.179 (inactive),0.162 (inactive),0.703 (inactive),-0.0216,-0.0989
COc1cc(CO)cc(I)c1O[C@H]1C=C(C(=O)NCCO)C[C@@H](N(CCN2CCOCC2)C(=O)C2CCOC2)[C@@H]1O (stereo not given in full),0.736,-0.917,0.51,0.317,0.402,1.05,0.57 (inactive),0.0404,0.684,-0.435 (inactive),1.66,-2.49 (inactive),0.85 (inactive),0.938 (inactive),0.355 (inactive),0.0222 (inactive),2.68 (inactive),1.5 (inactive),0.923,0.02
CCCC[C@H]1OB(O)C[C@H]2C1=C(COc1ccccc1)C[C@H]1C(=O)N(C)C(=O)[C@H]12,0.498,0.0271,0.258,-1.46,-0.185,-1.29,0.468 (inactive),0.304,0.35,-0.166 (inactive),-0.0384,-2.57 (inactive),-0.508 (inactive),-0.514 (inactive),-0.0946 (inactive),-0.798 (inactive),-0.121 (inactive),-0.316 (inactive),-0.59,-0.031
CC(C)C[C@@H]1NC(=O)[C@H]2C[C@@H](C(=O)NCCCCCCN)[C@@H](c3ccc(O)cc3)N2C1=O,-0.145,0.106,-0.766,-0.495,-0.953,0.414,-0.217 (inactive),-0.279,0.861,-0.939 (inactive),-0.632,-0.134 (inactive),-0.403 (inactive),0.0444 (inactive),-0.226 (inactive),-0.459 (inactive),-0.396 (inactive),-0.975 (inactive),-0.299,-0.338
COc1ccc(C(=O)Nc2ccc(CN3C(=O)[C@@]4(O[C@@H](CCn5cc([C@H](O)c6ccccc6)nn5)[C@H]([Si](C)(C)c5ccc(OC)cc5)[C@H]4C)c4ccccc43)cc2)cc1,-0.443,-0.196,-4.62,-2.72,-3.02,1.73,1.17 (inactive),-1.1,-2.26,-1.15 (inactive),-1.44,-0.91 (inactive),-3.18 (inactive),-0.441 (inactive),1.04 (inactive),1.57 (inactive),0.245 (inactive),0.195 (inactive),-3.11,-0.16
O=C(NCc1ccc(F)cc1)[C@H]1C[C@H]2C(=O)N[C@@H](Cc3ccccc3)C(=O)N2[C@H]1c1ccc(O)cc1,0.0416,0.17,0.0329,-0.973,-0.27,1.11,0.672 (inactive),0.736,0.453,0.278 (inactive),-0.354,1.41 (inactive),0.396 (inactive),-0.0513 (inactive),-0.0185 (inactive),1.23 (inactive),0.222 (inactive),-0.324 (inactive),0.512,-0.224
COCCOC(=O)N1C(=O)[C@@]2(c3cc(C#CCCO)ccc31)[C@H](c1ccc(OCCO)cc1)N1[C@H](c3ccccc3)[C@H](c3ccccc3)OC(=O)[C@H]1[C@@H]2C(=O)N1CCN(c2ncccn2)CC1,0.559,0.344,0.479,-1.32,-0.713,0.503,-0.138 (inactive),-0.41,-1.19,0.253 (inactive),0.235,1.37 (inactive),0.327 (inactive),-0.547 (inactive),1.27 (inactive),1.24 (inactive),-0.448 (inactive),-0.327 (inactive),0.52,-0.212
COCCOC(=O)N1C(=O)[C@@]2(c3cc(C#Cc4ccc(OC)cc4)ccc31)[C@H](C(=O)N1CCCCCCC1)[C@H]1C(=O)O[C@H](c3ccccc3)[C@H](c3ccccc3)N1[C@@H]2c1ccc(OCCO)cc1,1.36,1.96,0.638,-1.36,0.809,0.162,-6.15 (inactive),-0.19,-0.987,1.62 (inactive),0.73,0.777 (inactive),1.15 (inactive),-1.37 (inactive),3.3 (inactive),0.262 (inactive),1.11 (inactive),2.25 (inactive),0.425,0.47

# Reference: PubChem BioAssay
